# In all, about 2,300 compounds went through this assay and about 1,500 (65%) were called active. The rule behind the calls is not given here. So high a share suggests a set chosen from earlier hits. A selection follows.
# Test: PubChem AID 2252;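 note: 100% = mean of untreated cell control wells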
# Conditions: THP-1 viability, CellTiter-Glo luminescence, 72 h; min viability: minimum viability across concentrations, stronger effect = lower value, concentration not given here; series mostly up to 50 µM; viability: at the top concentration
Structure (SMILES),viability,min viability
O=C(c1cccs1)N1CCN(S(=O)(=O)c2ccccc2)CC1,93.3% (inactive),–
COc1ccc(Cl)cc1NC(=O)c1cc(-c2ccccc2)on1,92% (inactive),–
C#CCOCCOCCOCCNc1nc(N2CCN(C(=O)[C@H](CCCCN)n3cc([C@@H](N)CC(C)C)nn3)CC2)nc(N2CCN(C(=O)[C@H](Cc3cc4ccccc4[nH]3)n3cc([C@@H](N)Cc4ccc(O)cc4)nn3)CC2)n1,98.8% (inactive),–
CO[C@@]1(NC(=O)C2SC(=C(C(N)=O)C(=O)O)S2)C(=O)N2C(C(=O)O)=C(CSc3nnnn3C)CS[C@@H]21 (stereo partly specified),84.2% (inactive),–
CC1=NOC(=O)/C1=C/c1ccc(O)cc1,94.8% (inactive),–
Fc1ccccc1CCNCc1ccccc1,84.2% (inactive),–
CCn1cc(C(=O)O)c(=O)c2cc(F)c(N3CCN(C(=O)Nc4ccccc4)CC3)cc21,82.1% (inactive),–
COc1ccc(Cl)cc1S(=O)(=O)N1CCN(C(=O)c2ccco2)CC1,94% (inactive),–
C#CCOCCOCCOCCNc1nc(N2CCN(C(=O)[C@H](Cc3ccc(O)cc3)n3cc([C@@H](N)CC(C)C)nn3)CC2)nc(N2CCN(C(=O)[C@H](Cc3ccc(O)cc3)n3cc([C@@H](N)CC(C)C)nn3)CC2)n1,102% (inactive),–
O=C(O)c1ccc(CSc2nnnn2C2CCCCC2)cc1,99.2% (inactive),–
COC(=O)c1ccc(NC(=O)c2ccccc2N(C)S(=O)(=O)c2ccccc2)cc1,80.3% (inactive),–
CCOC(=O)c1sc(N)c(C(=O)OC)c1C,83.4% (inactive),–
COc1cc(OC)nc(NC(=O)C(C)C)n1,93.5% (inactive),–
C[C@]1(OC(=O)/C=C/c2ccccc2)C[C@@H](O)[C@]2(O)C=CO[C@@H](O[C@@H]3O[C@H](CO)[C@@H](O)[C@H](O)[C@H]3O)[C@@H]21,87.5% (inactive),–
O=[N+]([O-])c1ccc(CN2CCSCC2)cc1,98.1% (inactive),–
NC(=O)c1cc(S(=O)(=O)Nc2cccc(F)c2)co1,99.6% (inactive),–
O=C(N/N=C/c1ccc(F)c(F)c1)c1cc2c(s1)-c1ccccc1CC2,97.7% (inactive),–
O=C(COc1ccc(Cl)cc1)N1CCN(C2CCCC2)CC1,110% (inactive),92.7%
O=C(/C=C/c1ccccc1)OCc1cnc(Cl)s1,98.5% (inactive),–
CCOC(=O)c1cccc(NC(=O)C2CCC(CNc3c(N4CCOCC4)c(=O)c3=O)CC2)c1 (stereo unspecified),91.6% (inactive),–
Cc1cc(C(=O)Nc2cccnc2)on1,101% (inactive),–
O=c1c2ccccc2[nH]c2ccccc12,86.8% (inactive),–
CCN1CCN(C(=O)c2cc3ccc(OC)cc3[nH]2)CC1,97.6% (inactive),–

Structure (SMILES),viability,min viability
CC(C)(C)NC(=O)/C=C/c1ccc(C(F)(F)F)cc1,92.3% (inactive),–
COc1cccc(CNc2nn[nH]n2)c1OC,106% (inactive),–
Nc1ccc(S(=O)(=O)Nc2ccc(Cl)nn2)cc1,98.9% (inactive),–
O=C(NC1(C(F)(F)F)C(=O)Nc2c1c(=O)[nH]c(=O)n2-c1ccccc1)c1ccncc1 (stereo unspecified),88.6% (inactive),–
CC(C)C(NS(=O)(=O)c1cccc2nsnc12)C(=O)N1CCn2c1nc1ccccc12 (stereo unspecified),94.3% (inactive),–
O=S(=O)(Nc1cccc(-c2cn3c(n2)SCC3)c1)c1ccc(F)cc1F,89.8% (inactive),–
CCOc1ccc(N2CC(C(=O)OCC(=O)NCc3ccccc3)CC2=O)cc1 (stereo unspecified),103% [at 25 µM] (inactive),–
O=C(NC(=S)Nc1c(F)cc(F)cc1Br)c1ccc2c(c1)OCCO2,94% (inactive),–
CCOC(=O)/C=C1/N(C)c2ccccc2C1(C)C,97.1% (inactive),–
CCCCOc1ccc(CN2CCC(O)CC2)cc1,95.6% (inactive),–
CCO[C@H]1OC(C(=O)O)=C[C@@H](c2ccccc2)[C@@H]1CCCO,93.8% (inactive),–
CCc1nc(SCC(=O)NCCc2ccccc2)c2c(=O)n(C)c(=O)n(C)c2n1,105% (inactive),–
C/C(=C\C(=O)OCCCCCCCCC(=O)O)C[C@@H]1OC[C@H](C[C@@H]2O[C@H]2[C@@H](C)[C@H](C)O)[C@@H](O)[C@H]1O,96.7% (inactive),–
Cc1cc(C)n2nc(S(=O)(=O)Nc3c(Cl)cccc3Cl)nc2n1,104% (inactive),–
COc1cccc(OC)c1C(=O)Nc1ccc(N2CCN(S(C)(=O)=O)CC2)cc1,84.6% (inactive),–
O=C(c1ccccc1F)N1C(=O)c2cccc3cccc1c23,91.2% (inactive),–
CCc1cccc2c(C=C(C#N)C#N)cn(CC(=O)N3CCCCCC3)c12,103% (inactive),–
COc1ccc(-c2cc(C(=O)Nc3ccc(S(=O)(=O)Nc4onc(C)c4C)cc3)c3ccccc3n2)cc1OC,96% (inactive),–
O=C1C(O)=C(O)C(=O)c2ccccc21,81.8% (inactive),–
Cc1cccc2cc(C(c3nnnn3Cc3ccccc3)N3CCN(C)CC3)c(=O)[nH]c12 (stereo unspecified),102% (inactive),–
O=C(C[n+]1cc(-c2ccc(Cl)cc2)n2c1CCC2)Nc1nc(-c2ccccc2)cs1,109% (inactive),–
C#CCOCCOCCOCCNc1nc(N2CCN(C(=O)[C@H](CCCCN)n3cc([C@@H](N)CO)nn3)CC2)nc(N2CCN(C(=O)[C@H](Cc3cc4ccccc4[nH]3)n3cc([C@@H](N)Cc4ccc(O)cc4)nn3)CC2)n1,91.4% (inactive),–
COc1ccc(-n2nnc3c(SCC(=O)N4CCCc5ccccc54)ncnc32)cc1,99.5% (inactive),–

Structure (SMILES),viability,min viability
CC(C)(C)SCCNC(=O)c1ccccc1,97.1% (inactive),–
Cc1cc(C)c2c(=O)[nH]c(SCC(=O)N3CCCCC3)nc2n1,87.6% (inactive),–
CN(CC(=O)NCc1ccncc1)S(=O)(=O)c1ccccc1,95.6% (inactive),–
O=C(Nc1ccc2c(c1)OCCO2)C(=S)NCc1ccccc1,81.3% (inactive),–
CCN(CC)CCn1nc(C)nc1-c1ccccc1O,95.7% (inactive),–
CCN(CC(=O)Nc1ccc(C(=O)OC)cc1)C1CCCCC1,97.9% [at 25 µM] (inactive),–
CC(=O)NS(=O)(=O)c1ccc(Nc2ccc([N+](=O)[O-])c3nonc23)cc1,93.8% (inactive),–
O=C(NC(CO)Cc1ccc([N+](=O)[O-])cc1)C(Cl)Cl (stereo unspecified),94% (inactive),–
C#CCOCCOCCOCCNc1nc(N2CCN(C(=O)[C@H](Cc3cc4ccccc4[nH]3)n3cc([C@@H](N)CC(C)C)nn3)CC2)nc(N2CCN(C(=O)[C@H](Cc3cc4ccccc4[nH]3)n3cc([C@@H](N)CC(C)C)nn3)CC2)n1,91.9% (inactive),–
COCCN1C(=O)C(=O)/C(=C(/O)c2cccc(OC)c2)C1c1ccncc1 (stereo unspecified),117% (inactive),–
Cc1cccc(NC(=O)CSc2nc3c([nH]c4ccccc43)c(=O)n2C)c1,87.8% (inactive),–
O=C(COc1ccc(Cl)cc1)Nc1cccc(-c2ccc3nncn3n2)c1,82.9% (inactive),–
CO[C@H]1/C=C/O[C@@]2(C)Oc3c(C)c(O)c4c(O)c(c(C=NN5CCN(C)CC5)c(O)c4c3C2=O)NC(=O)/C(C)=C\C=C\[C@H](C)[C@H](O)[C@@H](C)[C@@H](O)[C@@H](C)[C@H](OC(C)=O)[C@@H]1C,81.3% (inactive),–
CCOC(=O)c1ccc(NC(=O)c2cc3c(s2)CCC3)cc1,89% (inactive),–
CCC1(CC)C(=O)NC(=O)NC1=Nc1cccc(OC)c1,105% (inactive),–
CCOc1ccc2nnnn2n1,96.2% (inactive),–
CCCCC(=O)Nc1ccc(F)c(Cl)c1,90.9% (inactive),–
Clc1ccc(Cn2cc(Br)cn2)cc1Cl,85.3% (inactive),–
CCOC(=O)CSc1nc(-c2ccccc2)nc2ccccc12,103% (inactive),–
COc1ccccc1NC(=O)Cn1c(=O)n(CCc2c[nH]c3ccccc23)c(=O)c2cccnc21,92% (inactive),–
c1ccc(N2CCN(c3nc4ccccc4[nH]3)CC2)nc1,88.5% (inactive),–
C=CCOc1ccc(-c2n[nH]c(=S)o2)cc1,99.7% (inactive),–
C=CC1=C(C(=O)O)N2C(=O)[C@@H](NC(=O)/C(=N\O)c3csc(N)n3)[C@H]2SC1 (stereo in doubt),92.6% (inactive),–

Structure (SMILES),viability,min viability
COc1ccc(/C=N/NC(=O)c2cccnc2)cc1,91.8% (inactive),–
Cc1ccc2cc(-c3noc(C4CCCO4)n3)c(=O)[nH]c2c1 (stereo unspecified),93.5% (inactive),–
CCOc1ccc(NC(N)=O)cc1,103% (inactive),–
Clc1ccc(OCc2nn3c(C4CCCCC4)nnc3s2)c(Cl)c1,86.5% [at 25 µM] (inactive),–
COc1ccccc1CNC(=O)COC(=O)CCC(=O)c1cccs1,102% (inactive),–
O=c1c2ccccc2ncn1Cc1ccc(Cl)cc1,81.6% (inactive),–
COc1nc(N(C#N)CC(N)=O)nc(N2CCCC2)n1,89.8% (inactive),–
Cc1ccc(-c2c(C)n([O-])c3c([n+]2=O)CCCC3)o1,116% (inactive),–
O=S(=O)(c1ccccc1)c1nc(-c2cccs2)oc1NCC1CCCO1 (stereo unspecified),81.2% (inactive),–
C#CCOCCOCCOCCNc1nc(N2CCN(C(=O)C(Cc3cc4ccccc4[nH]3)n3cc(C(N)C(C)CC)nn3)CC2)nc(N2CCN(C(=O)C(Cc3cc4ccccc4[nH]3)n3cc(C(N)C(C)CC)nn3)CC2)n1 (stereo unspecified),92.1% (inactive),–
CC[C@H]1OC(=O)[C@H](C)[C@@H](O[C@H]2C[C@@](C)(OC)[C@@H](O)[C@H](C)O2)[C@H](C)[C@@H](O[C@@H]2O[C@H](C)C[C@H](N(C)C)[C@H]2O)[C@](C)(OC)C[C@@H](C)C(=O)[C@H](C)[C@@H](O)[C@]1(C)O,90.7% [at 25 µM] (inactive),–
CCOC(=O)Cc1[nH]nc2c1C(c1ccoc1)C(C#N)=C(N)O2 (stereo unspecified),89.2% (inactive),–
O/N=C/c1ccc(OCc2ccccc2)c(Cl)c1,96.7% [at 25 µM] (inactive),–
C#CCOCCOCCOCCNc1nc(N2CCN(C(=O)[C@H](Cc3ccc(O)cc3)n3cc([C@@H](N)CC(C)C)nn3)CC2)nc(N2CCN(C(=O)[C@H](Cc3cc4ccccc4[nH]3)n3cc([C@@H](N)CC(C)C)nn3)CC2)n1,97.2% (inactive),–
Cc1ncc([N+](=O)[O-])n1CC(=O)NC1CCCC1,101% (inactive),–
Cc1ccc(N(C(=O)c2sc(C)nc2C)C(C(=O)NCc2ccco2)c2ccccc2)cc1 (stereo unspecified),82.3% (inactive),–
CCOC(=O)c1ccc(CNCc2ccc(Br)cc2)cc1,83.4% (inactive),–
Cc1cc(C)cc(NC(=O)C(Sc2nnc(C)c(=O)[nH]2)c2ccccc2)c1 (stereo unspecified),101% (inactive),–
Nc1ccc(S(=O)(=O)Nc2nccs2)cc1,92.6% (inactive),–
CC(C)c1cc(C(=O)Nc2ccc3c(c2)OCO3)no1,82.2% (inactive),–
CC1Cc2ccccc2N1C(=O)CN1C(=O)C(=O)N(Cc2ccccc2)C1=O (stereo unspecified),108% (inactive),–

# Source: PubChem BioAssay AID2252 (Southern Research Specialized Biocontainment Screening …, 2010)
